Laboratory results as given in ChEMBL document CHEMBL1961873, “Compounds: GSK PKIS; Assays: Nanosyn kinase panel” (2012).

Columns and labels:
[1] = target: Sphingosine kinase 1 (Homo sapiens) (UniProt Q9NYA1); settings: at 1 µM;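 also: mean SPHK1 inhibition value reported from the GSK PKIS kinase panel screen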
[2] = target: T1, Sphingosine kinase 2 (Homo sapiens) (UniProt Q9NRA0); settings: at 0.1 µM
T1 sequence (whole entry): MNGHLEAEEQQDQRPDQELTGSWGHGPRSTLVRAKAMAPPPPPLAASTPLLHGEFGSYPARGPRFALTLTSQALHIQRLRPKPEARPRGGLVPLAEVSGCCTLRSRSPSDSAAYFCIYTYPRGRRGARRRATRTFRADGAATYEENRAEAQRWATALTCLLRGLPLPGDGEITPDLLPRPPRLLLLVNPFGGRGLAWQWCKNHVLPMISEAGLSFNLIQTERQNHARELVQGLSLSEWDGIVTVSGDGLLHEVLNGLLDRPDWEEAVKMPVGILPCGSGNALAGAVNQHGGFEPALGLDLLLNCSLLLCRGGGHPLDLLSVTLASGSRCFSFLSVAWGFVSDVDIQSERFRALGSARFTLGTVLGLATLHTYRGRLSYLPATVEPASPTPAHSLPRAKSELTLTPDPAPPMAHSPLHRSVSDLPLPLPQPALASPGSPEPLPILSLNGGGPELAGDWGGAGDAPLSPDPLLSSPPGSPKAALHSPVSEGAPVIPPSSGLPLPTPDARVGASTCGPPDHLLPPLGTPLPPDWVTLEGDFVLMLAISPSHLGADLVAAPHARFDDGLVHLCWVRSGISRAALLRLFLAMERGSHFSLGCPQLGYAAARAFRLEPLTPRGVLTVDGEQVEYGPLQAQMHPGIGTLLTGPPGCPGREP

[3] = target: T1, Sphingosine kinase 2 (Homo sapiens); settings: at 1 µM
[4] = target: Casein kinase II subunit alpha (Homo sapiens) (UniProt P68400); settings: at 1 µM
Chain of Casein kinase II subunit alpha (Homo sapiens) (P68400 whole entry, looked up): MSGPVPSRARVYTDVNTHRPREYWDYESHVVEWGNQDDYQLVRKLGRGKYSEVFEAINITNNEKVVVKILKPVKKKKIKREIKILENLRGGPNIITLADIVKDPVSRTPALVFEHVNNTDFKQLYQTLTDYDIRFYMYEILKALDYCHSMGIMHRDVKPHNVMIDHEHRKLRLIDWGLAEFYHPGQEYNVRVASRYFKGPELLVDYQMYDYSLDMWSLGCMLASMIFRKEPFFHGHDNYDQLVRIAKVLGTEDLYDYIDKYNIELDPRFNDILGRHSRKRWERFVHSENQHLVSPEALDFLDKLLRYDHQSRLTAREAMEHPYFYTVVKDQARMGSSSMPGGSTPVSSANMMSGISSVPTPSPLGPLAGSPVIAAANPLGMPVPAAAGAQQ

[5] = target: T2, Inhibitor of nuclear factor kappa-B kinase subunit alpha (Homo sapiens) (UniProt O15111); settings: at 0.1 µM
T2 sequence (whole entry): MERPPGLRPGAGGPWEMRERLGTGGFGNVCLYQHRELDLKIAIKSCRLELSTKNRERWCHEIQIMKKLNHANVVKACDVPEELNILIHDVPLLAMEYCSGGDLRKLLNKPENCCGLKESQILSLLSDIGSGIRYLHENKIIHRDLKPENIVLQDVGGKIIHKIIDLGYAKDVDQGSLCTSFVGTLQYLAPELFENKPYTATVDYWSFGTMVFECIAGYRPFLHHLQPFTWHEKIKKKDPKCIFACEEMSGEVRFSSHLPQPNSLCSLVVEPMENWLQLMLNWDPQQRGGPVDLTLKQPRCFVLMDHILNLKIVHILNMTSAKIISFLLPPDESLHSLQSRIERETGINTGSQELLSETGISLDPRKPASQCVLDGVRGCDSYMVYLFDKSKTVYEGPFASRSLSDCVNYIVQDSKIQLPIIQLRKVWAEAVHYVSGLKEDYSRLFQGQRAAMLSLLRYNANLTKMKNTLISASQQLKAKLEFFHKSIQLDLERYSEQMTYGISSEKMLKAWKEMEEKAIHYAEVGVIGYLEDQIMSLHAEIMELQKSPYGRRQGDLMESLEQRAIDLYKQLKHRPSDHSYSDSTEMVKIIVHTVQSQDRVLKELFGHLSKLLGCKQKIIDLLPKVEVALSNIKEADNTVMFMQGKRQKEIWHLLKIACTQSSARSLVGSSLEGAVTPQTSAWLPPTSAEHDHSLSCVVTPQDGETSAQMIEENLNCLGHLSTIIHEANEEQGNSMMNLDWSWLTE

[6] = target: T2, Inhibitor of nuclear factor kappa-B kinase subunit alpha (Homo sapiens); settings: at 1 µM
[7] = target: T3, Inhibitor of nuclear factor kappa-B kinase subunit beta (Homo sapiens) (UniProt O14920); settings: at 0.1 µM
T3 sequence (whole entry): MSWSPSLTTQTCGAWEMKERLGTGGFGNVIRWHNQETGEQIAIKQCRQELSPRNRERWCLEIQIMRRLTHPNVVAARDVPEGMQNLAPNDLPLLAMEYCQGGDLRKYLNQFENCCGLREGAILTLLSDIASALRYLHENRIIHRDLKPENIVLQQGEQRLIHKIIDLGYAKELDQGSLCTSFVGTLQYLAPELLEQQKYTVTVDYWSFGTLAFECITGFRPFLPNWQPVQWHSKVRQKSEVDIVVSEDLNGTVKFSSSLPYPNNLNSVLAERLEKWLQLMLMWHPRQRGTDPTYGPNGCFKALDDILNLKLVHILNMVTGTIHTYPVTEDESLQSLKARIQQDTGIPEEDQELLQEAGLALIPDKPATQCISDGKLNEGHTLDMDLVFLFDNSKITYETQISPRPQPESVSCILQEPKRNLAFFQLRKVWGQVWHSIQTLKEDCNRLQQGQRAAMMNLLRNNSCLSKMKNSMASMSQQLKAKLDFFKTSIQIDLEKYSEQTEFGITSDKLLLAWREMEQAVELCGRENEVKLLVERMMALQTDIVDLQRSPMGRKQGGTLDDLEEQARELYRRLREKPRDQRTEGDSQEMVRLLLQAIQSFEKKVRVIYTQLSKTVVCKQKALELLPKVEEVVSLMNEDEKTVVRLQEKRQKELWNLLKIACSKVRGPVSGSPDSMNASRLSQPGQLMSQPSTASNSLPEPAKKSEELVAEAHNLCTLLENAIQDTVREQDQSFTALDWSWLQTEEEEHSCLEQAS

[8] = target: T3, Inhibitor of nuclear factor kappa-B kinase subunit beta (Homo sapiens); settings: at 1 µM
[9] = target: T4, Inhibitor of nuclear factor kappa-B kinase subunit epsilon (Homo sapiens) (UniProt Q14164); settings: at 0.1 µM
T4 sequence (whole entry): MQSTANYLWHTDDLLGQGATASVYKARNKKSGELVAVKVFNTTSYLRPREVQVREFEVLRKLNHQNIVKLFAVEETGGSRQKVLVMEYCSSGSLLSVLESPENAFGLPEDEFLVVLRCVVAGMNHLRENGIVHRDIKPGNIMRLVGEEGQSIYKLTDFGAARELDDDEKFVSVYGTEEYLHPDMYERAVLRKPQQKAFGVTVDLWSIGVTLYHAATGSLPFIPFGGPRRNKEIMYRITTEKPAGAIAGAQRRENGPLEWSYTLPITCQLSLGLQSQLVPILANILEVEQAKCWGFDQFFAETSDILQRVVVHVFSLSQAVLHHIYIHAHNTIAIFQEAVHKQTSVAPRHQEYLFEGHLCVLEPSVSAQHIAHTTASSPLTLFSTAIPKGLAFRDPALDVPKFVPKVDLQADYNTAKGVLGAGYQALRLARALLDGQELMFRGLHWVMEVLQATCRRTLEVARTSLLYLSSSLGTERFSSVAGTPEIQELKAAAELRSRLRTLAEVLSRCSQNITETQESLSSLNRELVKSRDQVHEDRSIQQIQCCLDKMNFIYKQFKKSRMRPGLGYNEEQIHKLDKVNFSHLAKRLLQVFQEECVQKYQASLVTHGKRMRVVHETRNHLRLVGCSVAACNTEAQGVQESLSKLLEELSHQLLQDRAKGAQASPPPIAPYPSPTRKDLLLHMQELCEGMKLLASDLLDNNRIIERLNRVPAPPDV

[10] = target: T4, Inhibitor of nuclear factor kappa-B kinase subunit epsilon (Homo sapiens); settings: at 1 µM
[11] = target: T5, Serine/threonine-protein kinase Nek1 (Homo sapiens) (UniProt Q96PY6); settings: at 0.1 µM
T5 sequence (whole entry): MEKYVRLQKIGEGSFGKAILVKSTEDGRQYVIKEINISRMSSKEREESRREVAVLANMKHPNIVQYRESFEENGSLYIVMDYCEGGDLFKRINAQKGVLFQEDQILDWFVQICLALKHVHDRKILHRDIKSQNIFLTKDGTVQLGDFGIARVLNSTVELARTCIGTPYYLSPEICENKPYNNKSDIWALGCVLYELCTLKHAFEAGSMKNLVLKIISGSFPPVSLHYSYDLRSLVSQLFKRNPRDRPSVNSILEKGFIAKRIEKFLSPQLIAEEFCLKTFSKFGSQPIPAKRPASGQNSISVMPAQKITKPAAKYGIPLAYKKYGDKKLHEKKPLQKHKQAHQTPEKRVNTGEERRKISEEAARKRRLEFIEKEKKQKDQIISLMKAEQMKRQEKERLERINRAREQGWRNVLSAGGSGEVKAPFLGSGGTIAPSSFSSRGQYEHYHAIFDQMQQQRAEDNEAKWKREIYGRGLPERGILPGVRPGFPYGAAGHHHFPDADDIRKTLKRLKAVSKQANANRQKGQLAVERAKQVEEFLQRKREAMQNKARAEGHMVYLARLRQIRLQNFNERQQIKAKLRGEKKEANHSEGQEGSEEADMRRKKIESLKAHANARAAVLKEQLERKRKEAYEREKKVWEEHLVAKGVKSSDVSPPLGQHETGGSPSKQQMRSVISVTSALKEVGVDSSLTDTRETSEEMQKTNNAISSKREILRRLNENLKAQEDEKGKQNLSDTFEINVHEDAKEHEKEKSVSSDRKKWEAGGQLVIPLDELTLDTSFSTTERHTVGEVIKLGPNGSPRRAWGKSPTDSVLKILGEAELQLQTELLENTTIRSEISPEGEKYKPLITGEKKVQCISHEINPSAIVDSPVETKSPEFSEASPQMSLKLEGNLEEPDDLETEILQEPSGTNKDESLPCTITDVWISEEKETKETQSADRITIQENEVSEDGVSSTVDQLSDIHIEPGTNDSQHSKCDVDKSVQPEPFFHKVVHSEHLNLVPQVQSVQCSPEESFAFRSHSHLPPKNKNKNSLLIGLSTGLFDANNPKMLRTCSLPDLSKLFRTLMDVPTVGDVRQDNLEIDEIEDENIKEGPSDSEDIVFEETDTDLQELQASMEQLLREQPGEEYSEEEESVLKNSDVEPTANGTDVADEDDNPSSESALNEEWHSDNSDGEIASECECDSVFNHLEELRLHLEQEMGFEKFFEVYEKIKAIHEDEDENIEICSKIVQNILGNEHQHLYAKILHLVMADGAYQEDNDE

[12] = target: T5, Serine/threonine-protein kinase Nek1 (Homo sapiens); settings: at 1 µM
[13] = target: T6, Serine/threonine-protein kinase Nek2 (Homo sapiens) (UniProt P51955); settings: at 0.1 µM
T6 sequence (whole entry): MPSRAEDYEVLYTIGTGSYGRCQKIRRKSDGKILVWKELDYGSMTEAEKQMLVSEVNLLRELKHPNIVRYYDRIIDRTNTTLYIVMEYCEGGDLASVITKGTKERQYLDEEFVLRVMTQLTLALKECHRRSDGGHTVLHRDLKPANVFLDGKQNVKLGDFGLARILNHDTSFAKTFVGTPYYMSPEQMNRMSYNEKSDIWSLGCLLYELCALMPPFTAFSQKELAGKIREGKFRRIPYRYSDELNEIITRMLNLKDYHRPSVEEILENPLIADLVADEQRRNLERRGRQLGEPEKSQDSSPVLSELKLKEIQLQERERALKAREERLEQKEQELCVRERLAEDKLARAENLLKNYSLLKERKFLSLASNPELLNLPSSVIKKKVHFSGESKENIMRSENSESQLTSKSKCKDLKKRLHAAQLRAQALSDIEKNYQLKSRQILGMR

[14] = target: T6, Serine/threonine-protein kinase Nek2 (Homo sapiens); settings: at 1 µM
[15] = target: Serine/threonine-protein kinase Nek6 (Homo sapiens) (UniProt Q9HC98); settings: at 0.1 µM
Chain of Serine/threonine-protein kinase Nek6 (Homo sapiens) (Q9HC98 whole entry): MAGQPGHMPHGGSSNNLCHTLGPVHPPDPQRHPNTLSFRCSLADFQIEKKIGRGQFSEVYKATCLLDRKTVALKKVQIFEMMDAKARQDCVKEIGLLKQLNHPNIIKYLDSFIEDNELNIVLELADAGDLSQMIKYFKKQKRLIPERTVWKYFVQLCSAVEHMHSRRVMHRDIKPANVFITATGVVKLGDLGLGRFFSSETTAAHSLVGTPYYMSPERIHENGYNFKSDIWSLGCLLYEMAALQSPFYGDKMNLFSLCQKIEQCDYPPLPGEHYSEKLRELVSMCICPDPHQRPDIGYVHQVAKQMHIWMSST

[16] = target: Serine/threonine-protein kinase Nek6 (Homo sapiens) (UniProt Q9HC98); settings: at 1 µM
[17] = target: Serine/threonine-protein kinase Nek7 (Homo sapiens) (UniProt Q8TDX7); settings: at 0.1 µM
Chain of Serine/threonine-protein kinase Nek7 (Homo sapiens) (Q8TDX7 whole entry, looked up): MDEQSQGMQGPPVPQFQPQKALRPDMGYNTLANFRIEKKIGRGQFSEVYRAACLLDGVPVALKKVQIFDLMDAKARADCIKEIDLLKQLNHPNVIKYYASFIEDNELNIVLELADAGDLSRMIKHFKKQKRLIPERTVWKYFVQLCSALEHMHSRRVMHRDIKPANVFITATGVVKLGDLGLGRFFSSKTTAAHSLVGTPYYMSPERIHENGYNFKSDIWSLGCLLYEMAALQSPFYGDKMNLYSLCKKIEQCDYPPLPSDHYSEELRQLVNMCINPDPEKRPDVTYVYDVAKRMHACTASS

[18] = target: Serine/threonine-protein kinase Nek7 (Homo sapiens) (UniProt Q8TDX7); settings: at 1 µM
[19] = target: T7, Serine/threonine-protein kinase Nek9 (Homo sapiens) (UniProt Q8TD19); settings: at 0.1 µM;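 also: reported value is the mean percent inhibition of NEK9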
T7 sequence (whole entry): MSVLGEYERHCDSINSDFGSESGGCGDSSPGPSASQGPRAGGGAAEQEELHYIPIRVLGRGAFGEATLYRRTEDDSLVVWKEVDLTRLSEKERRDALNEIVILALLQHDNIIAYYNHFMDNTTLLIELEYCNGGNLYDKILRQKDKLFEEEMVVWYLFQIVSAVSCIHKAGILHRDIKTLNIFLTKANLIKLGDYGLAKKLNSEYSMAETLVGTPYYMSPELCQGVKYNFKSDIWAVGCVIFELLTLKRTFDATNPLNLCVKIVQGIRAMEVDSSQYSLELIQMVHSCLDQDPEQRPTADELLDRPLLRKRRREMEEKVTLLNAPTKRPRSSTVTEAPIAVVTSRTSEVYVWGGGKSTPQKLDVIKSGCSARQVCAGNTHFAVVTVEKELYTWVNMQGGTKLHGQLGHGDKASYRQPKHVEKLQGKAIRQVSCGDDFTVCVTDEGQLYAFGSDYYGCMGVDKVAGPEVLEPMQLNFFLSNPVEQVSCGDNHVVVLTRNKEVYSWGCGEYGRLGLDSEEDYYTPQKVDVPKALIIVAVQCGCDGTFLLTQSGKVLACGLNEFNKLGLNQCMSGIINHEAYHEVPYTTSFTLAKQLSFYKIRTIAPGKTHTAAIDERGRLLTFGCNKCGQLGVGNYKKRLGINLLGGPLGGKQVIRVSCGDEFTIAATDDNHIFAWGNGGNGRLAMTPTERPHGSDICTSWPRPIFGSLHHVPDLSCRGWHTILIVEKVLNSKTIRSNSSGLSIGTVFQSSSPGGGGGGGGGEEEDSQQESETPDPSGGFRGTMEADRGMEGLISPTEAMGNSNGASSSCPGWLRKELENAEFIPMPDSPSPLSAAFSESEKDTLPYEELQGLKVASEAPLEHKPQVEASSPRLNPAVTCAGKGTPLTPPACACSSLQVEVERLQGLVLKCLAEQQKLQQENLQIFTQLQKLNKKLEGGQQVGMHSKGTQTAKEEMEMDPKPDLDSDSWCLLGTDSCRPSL

[20] = target: Casein kinase II subunit alpha (Homo sapiens) (UniProt P68400); settings: at 0.1 µM

Chain of Sphingosine kinase 1 (Homo sapiens) (Q9NYA1 whole entry): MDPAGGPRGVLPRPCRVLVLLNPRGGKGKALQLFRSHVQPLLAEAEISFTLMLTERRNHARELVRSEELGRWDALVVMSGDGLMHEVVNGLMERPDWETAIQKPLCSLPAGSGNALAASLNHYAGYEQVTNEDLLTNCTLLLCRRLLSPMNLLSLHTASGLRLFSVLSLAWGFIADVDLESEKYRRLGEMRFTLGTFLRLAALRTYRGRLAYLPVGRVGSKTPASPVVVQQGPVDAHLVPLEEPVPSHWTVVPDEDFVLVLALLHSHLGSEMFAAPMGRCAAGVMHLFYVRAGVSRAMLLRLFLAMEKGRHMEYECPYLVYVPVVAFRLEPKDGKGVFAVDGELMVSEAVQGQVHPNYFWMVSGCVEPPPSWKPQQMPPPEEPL

SMILES	inhibition [1] [%]	inhibition [2] [%]	inhibition [3] [%]	inhibition [4] [%]	inhibition [5] [%]	inhibition [6] [%]	inhibition [7] [%]	inhibition [8] [%]	inhibition [9] [%]	inhibition [10] [%]	inhibition [11] [%]	inhibition [12] [%]	inhibition [13] [%]	inhibition [14] [%]	inhibition [15] [%]	inhibition [16] [%]	inhibition [17] [%]	inhibition [18] [%]	inhibition [19] [%]	inhibition [20] [%]
COc1ccc(-c2ccncc2)cc1C(N)=O	-0.74	0.88	-0.67	4.44	2.55	9.39	4.74	7.06	5.87	6.43	3.59	6.47	5.42	6.48	-0.26	1.43	3.68	8.72	4.72	
Cc1ccc(NC(=O)c2ccnc(N3CCCC3)c2)cc1-c1ccc(C(=O)NCC2CC2)cc1	0.63	0.74	-0.47	4.49	0.55	0.16	9.14	9.33	5.82	5.3	2.74	2.36	5.44	5.04	1.43	0.15	6.37	4.61	5.79	7.04
